High-throughput results deposited in PubChem BioAssay by National Center for Advancing Translational Sciences (NCATS).
Chronic BCR inh – inhibitors of chronic active B-cell receptor signaling | ABC-DLBCL IkBa-CBG/CBR reporter, luminescence ratio, 4 h | Potency, µM (titrated, usually from 46.1 µM), inactives show at the highest dose activity change, negative = inhibition, actives largely listed as inhibitors | hit rate 0.05% among 340,000; active means well fitted inhibition curve with a large enough effect in the signal ratio, with a control signal flat, not every such curve was filed as active; inconclusive means small, poorly fitted or top-dose-only effect, or effect the other way, or a change in a side signal; the % refers to the signal ratio;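 further: potency means the concentration at half of the fitted maximal effect; plate controls were basal doxycycline-induced cells for no effect and cells given 10 µM MG132 for full effect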
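TMD8 human ABC-DLBCL cells with doxycycline-inducible IκBα–green luciferase fusion and unfused red luciferase, in 0.5% FBS medium; compounds up to 46 uM, 4 h at 37C. Green/red luminescence ratio, filter-overlap corrected, fitted to concentration-response curves.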
D1 potentiator – potentiators of human D1 dopamine receptor | hit rate 0.036% among 360,000 | HEK293 TREx D1 cells, calcium flux, dopamine EC20 potentiation | potentiation, % at 10 µM | P21728 | AID 504651; in the data active means potentiation above about 30%; further: 0% is about no effect
D1 agonist – activates the human D1 dopamine receptor. hit rate 1% among 360,000. AID 504660. HEK293 T-REx D1 cells, calcium flux, agonist mode. P21728. activation, % at 2 µM; in the data active means activation above about 30%; further: 0% is about no effect
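Agonism was scored from calcium flux recorded over 180 s (1 read/s) after pintool compound addition, following a 10-cycle baseline. Cells were inducible force-coupled HEK293 TREx D1, plated overnight at 30 C and loaded with no-wash calcium dye.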
DRD3 antagonist – blocks the human D3 dopamine receptor; P35462; hit rate 2.5% among 360,000; AID 652054; D3R cells, DiscoveRx beta-arrestin luminescence, antagonist mode; hits give low values; max response, negative = inhibition, %; in the data active means max response below about -50%; inconclusive means no clear call, values can overlap the other calls; further: on the % scale 0 is the no-effect control and ±100 the full control effect
Target sequence (P35462 whole entry, looked up): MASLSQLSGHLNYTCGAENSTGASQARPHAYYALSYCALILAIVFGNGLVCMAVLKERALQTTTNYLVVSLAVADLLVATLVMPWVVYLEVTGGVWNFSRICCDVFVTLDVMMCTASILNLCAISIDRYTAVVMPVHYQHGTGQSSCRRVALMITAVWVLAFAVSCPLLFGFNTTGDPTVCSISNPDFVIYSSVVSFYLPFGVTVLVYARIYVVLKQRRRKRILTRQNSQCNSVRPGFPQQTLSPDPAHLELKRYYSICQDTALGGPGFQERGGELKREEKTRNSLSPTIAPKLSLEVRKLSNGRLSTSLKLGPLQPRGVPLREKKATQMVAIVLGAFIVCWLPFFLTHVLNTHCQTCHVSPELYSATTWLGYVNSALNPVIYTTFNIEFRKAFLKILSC
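Cells plated overnight at 1500 cells/well, then exposed to library compounds with dopamine controls for 90 minutes at 37 degrees C. DiscoveRx reagent added for 30–60 minutes at room temperature; luminescence read, quantitative HTS format.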
DRD3 agonist – agonists of human D3 dopamine receptor; D3R DiscoveRx beta-arrestin cells, luminescence, 90 min; max activation, %; hit rate 0.58% among 410,000; AID 652048; in the data active means max activation above about 30%; further: 0% is about no effect
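Agonist-mode cell screen: cells plated at 1500/well and incubated overnight at 37 °C, then exposed to library compounds for 90 min at 37 °C. Detection reagent was added for 30–60 min at room temperature, and luminescence was read.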
D1 antag – antagonists of human D1 dopamine receptor; P21728; activity change, negative = inhibition, % at 10 µM; HEK293 TREx D1 cells, calcium flux, dopamine EC80; hits give low values; AID 504652; hit rate 3.2% among 360,000; in the data active means activity change below about -30%; further: on the % scale 0 is the no-effect control and ±100 the full control effect
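Calcium flux readout: force-coupled, inducible Hek293 Trex D1 line, cells induced overnight at 30 C with tetracycline, dye-loaded 30–90 min at RT. Antagonism scored against EC80 dopamine challenge given 180 s after compound.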
* = called active by the depositor; ? = inconclusive; / = no result given. Hits are enriched below; roughly 6% of the tested compounds scored in any of these assays.

SMILES	Chronic BCR inh	D1 potentiator	D1 agonist	DRD3 antagonist	DRD3 agonist	D1 antag
Cc1ccc(-c2nn(-c3ccccc3)c3[nH]c(=O)c(CNCCN(C)C)cc23)cc1	-1%	11	2	/	/	-17
CSc1ccccc1C(=O)C1CCCN(Cc2c(C)n(C)n(-c3ccccc3)c2=O)C1 (stereo unspecified)	6%	1	1	0	-21	-2
CCOC(=O)c1cc(-c2ccccc2)n(CCC(=O)Nc2nc3c(C)cccc3s2)c1C	?	-1	2	/	6	-3
CC(C)(C)OC(=O)NCc1ccc(CNC(=O)c2[nH]cnc2C(=O)N[C@@H](Cc2ccccc2)C(=O)OC(C)(C)C)cc1	21%	3	10	13	6	-12
COc1ccccc1N1CCN(Cc2c[nH]c3ccccc23)CC1	-15%	-3	12	-80*	-24	5
CC1=C(C(=O)Nc2cccnc2)C(c2ccccc2Cl)n2nc(-c3ccccc3)nc2N1 (stereo unspecified)	/	-1	2	/	12	-1
CCN(Cc1ccc(OC)cc1)c1ccc(-c2nc(-c3ccncc3)no2)cc1[N+](=O)[O-]	/	5	27	/	-7	4
Cc1ccc(-c2cc(C(F)(F)F)n3nc(C(=O)Nc4sc5c(c4C#N)CCC(C)C5)cc3n2)cc1 (stereo unspecified)	/	-6	0	/	10	-37*
CCOc1ccc(-c2cn3c(n2)sc2cc(C(=O)NC4CCCc5ccccc54)ccc23)cc1 (stereo unspecified)	/	-3	1	/	7	-3
Cc1ccc(C)c(N2CCN(CCCNC(=O)c3ccc4nc(C(C)C)oc4c3)CC2)c1	/	-4	28	/	-8	-13
COc1ccc(CCNC(=S)NC(=O)c2ccccc2)cc1C	0%	-7	6	-14	5	-33*
NC(=O)COc1ccc(C(=O)NCC2(N3CCOCC3)CCCCC2)cc1	-2%	0	0	15	-2	-32*
CCC(=O)Nc1ccc2c(c1)nc(CCN1CCN(c3ccccc3)CC1)n2C	?	-3	0	-62*	6	4
O=C(c1[nH]c(C(F)(F)F)nc1-c1ccccc1)N1CCCN(Cc2ccc(F)cc2)CC1	/	/	/	29	6	/
CN(C)CCCNC(=O)N1c2ccccc2Sc2ccccc21	-1%	-3	3	?	-23	10
c1ccc(SC23CCCCN(CCC2)C32OCCO2)cc1 (stereo unspecified)	/	/	/	4	2	/
Clc1ccc(CSC2=NCCCN2)cc1Cl	-9%	-12	23	-57*	-10	-15
O=C(Cn1c(=O)n(CC2CCCO2)c(=O)c2ccccc21)Nc1ccc(F)cc1F (stereo unspecified)	/	0	-1	/	3	12
Clc1cc2c(c(CSc3nc4ccccc4n4cccc34)c1)OCOC2	-26%	3	2	-2	-3	-47*
Cc1ccc(NC(=O)NC2CCN(S(=O)(=O)c3ccc(F)cc3)CC2)cc1	?	-7	3	-13	10	-53*
COc1ccc(OCc2cc(C(=O)N3CCCCCC3)no2)c(Cl)c1	-12%	-9	4	18	1	0
CC1CCN(CCOCCOc2ccc(Cl)cc2Br)CC1	-14%	-13	6	-88*	-28	-4
O=C(CNC(=O)c1ccco1)OCC(=O)c1ccc([N+](=O)[O-])cc1	?	3	2	-2	32*	-6
CC(C)C[C@@H]1NC(=O)[C@H](CCCN)NC(=O)[C@H](C(C)C)NC(=O)[C@@H]2CCCN2C(=O)[C@@H](Cc2ccccc2)NC(=O)[C@H](CC(C)C)NC(=O)[C@H](CCCN)NC(=O)[C@H](C(C)C)NC(=O)[C@@H]2CCCN2C(=O)[C@@H](Cc2ccccc2)NC1=O	/	/	/	/	31*	/
COC(=O)/C(=C\C(=O)c1ccccc1)Nc1cccc(C(F)(F)F)c1	1%	-10	3	-76*	3	3
Cc1cc2nc3c(=O)n(C4CCCCC4)c(=O)[nH]c3nc2cc1N	0%	-8	213*	7	4	-24
O=S1(=O)C[C@H](N2CCC(Cc3ccccc3)CC2)[C@@H](COCc2ccccc2)N1	/	/	/	7	-1	/
CCOc1ccc(NC(=O)CS(=O)(=O)Cc2nc(-c3ccc(C)cc3)oc2C)cc1	/	1	1	/	3	5
